Measured values published in PMC5540273 (PLoS ONE, 2017).

Assays:
Settings in all cases: concentration: 1 μM, replicates: in singlicate; n = 1
[1] = test system: CAMK1B
[2] = test system: CAMK1D
[3] = test system: CAMK1G
[4] = test system: CAMK1
[5] = test system: CAMK2A
[6] = test system: CAMK2B
[7] = test system: CAMK2D
[8] = test system: CAMK2G
[9] = test system: CAMK4
[10] = test system: CAMKK1
[11] = test system: CAMKK2
[12] = test system: CASK
[13] = test system: T1, CDC2L1
T1 construct: gene CDK11B

[14] = test system: CDC2L2
[15] = test system: T2, CDC2L5
T2 construct: gene CDK13

[16] = test system: T3, CDK11
T3 construct: gene CDK19

[17] = test system: CDK2
[18] = test system: CDK3
[19] = test system: CDK4-cyclinD1
[20] = test system: CDK4-cyclinD3
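Also: KINOMEscan kinase panel screen.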

| SMILES | %Inh [1] [%] | %Inh [2] [%] | %Inh [3] [%] | %Inh [4] [%] | %Inh [5] [%] | %Inh [6] [%] | %Inh [7] [%] | %Inh [8] [%] | %Inh [9] [%] | %Inh [10] [%] | %Inh [11] [%] | %Inh [12] [%] | %Inh [13] [%] | %Inh [14] [%] | %Inh [15] [%] | %Inh [16] [%] | %Inh [17] [%] | %Inh [18] [%] | %Inh [19] [%] | %Inh [20] [%] |
| --- | --- | --- | --- | --- | --- | --- | --- | --- | --- | --- | --- | --- | --- | --- | --- | --- | --- | --- | --- | --- |
| COC(=O)c1c(-c2ccccc2)c2cc(OC)ccc2c(=O)n1Cc1ccccc1 | 0 | 20 | 20 | 19 | 15 | 0 | 13 | 18 | 0 | 16 | 17 | 0 | 7 | 3 | 0 | 12 | 2 | 10 | 0 | 0 |
| Cc1cc(-c2ccc3c(c2)CC[C@@H](N[C@@H](C)c2ccccc2)C3)cnc1N.Cl [GW412617] | 4 | 13 | 100 | 23 | 0 | 0 | 97.6 | 21 | 18 | 12 | 23 | 0 | 0 | 2 | 0 | 40 | 12 | 6 | 0 | 0 |
| COc1ccc(Nc2nccc(-c3cccc(NC(=O)c4cc5cc(F)ccc5[nH]4)c3)n2)cc1 [GSK1229782] | 0 | 20 | 13 | 36 | 0 | 0 | 23 | 34 | 0 | 20 | 29 | 14 | 4 | 24 | 0 | 24 | 17 | 20 | 17 | 0 |
| Cl.O=C(Nc1cccc(-c2nn3ncccc3c2-c2ccnc(Nc3cccnc3)n2)c1)c1c(F)cccc1F [GSK312879] | 27 | 3 | 0 | 8 | 0 | 0 | 0 | 13 | 0 | 4 | 0 | 22 | 3 | 7 | 0 | 0 | 0 | 19 | 0 | 4 |
| Nc1nc(-c2nccs2)c(-c2ccnc3ccccc23)s1 [GW693542] | 7 | 27 | 0 | 30 | 0 | 0 | 0 | 13 | 0 | 6 | 0 | 0 | 0 | 1 | 0 | 0 | 0 | 7 | 0 | 0 |
| Cl.NC(=O)c1cccc(Nc2nccc(Nc3ccc(Oc4cccc(Cl)c4)c(Cl)c3)n2)c1 [GW659008] | 0 | 17 | 9 | 25 | 0 | 0 | 5 | 16 | 0 | 0 | 0 | 7 | 0 | 13 | 0 | 8 | 0 | 24 | 0 | 0 |
| Cl.c1ccc(-c2n[nH]cc2-c2ccnc(-c3ccc(CN4CCOCC4)cc3)c2)nc1 [GW776245] | 0 | 27 | 0 | 22 | 2 | 5 | 11 | 13 | 0 | 26 | 19 | 6 | 5 | 8 | 0 | 0 | 0 | 46 | 4 | 0 |
| O=C(Nc1ccc2c(c1)OCO2)NC1CCN(c2ccnc(Nc3ccc(F)cc3)n2)C1 (stereo not drawn) [GSK1379724] | 16 | 30 | 23 | 35 | 0 | 0 | 15 | 13 | 1 | 9 | 3 | 21 | 0 | 0 | 0 | 40 | 0 | 8 | 0 | 0 |
| Cc1ccc(NC(=O)Nc2cc(C(C)(C)C)nn2-c2ccccc2)cc1 [GSK1014915] | 33 | 3 | 0 | 0 | 0 | 0 | 0 | 14 | 0 | 12 | 0 | 12 | 31 | 7 | 0 | 62 | 0 | 8 | 0 | 4 |
| Cl.Oc1ccc(-c2nc(-c3ccccc3)[nH]c2-c2ccncc2)cc1 [SB-428218] | 24 | 0 | 2 | 2 | 0 | 0 | 9 | 29 | 0 | 18 | 15 | 0 | 0 | 5 | 0 | 8 | 0 | 55 | 49 | 2 |
| Nc1ncnc2[nH]c(-c3ccccc3)nc12 [AH5015] | 29 | 13 | 0 | 0 | 0 | 0 | 0 | 0 | 0 | 0 | 0 | 15 | 0 | 5 | 0 | 0 | 0 | 2 | 0 | 11 |
| CC1=C(C(=O)Nc2cc3cn[nH]c3cc2F)C(c2ccc(C(F)(F)F)cc2)CC(=O)N1 (stereo not drawn) [GSK429286] | 8 | 7 | 0 | 0 | 0 | 0 | 0 | 24 | 0 | 17 | 14 | 43 | 0 | 13 | 0 | 7 | 0 | 18 | 0 | 0 |
| CCCc1ccc(S(=O)(=O)NC2CCN(c3ccnc(Nc4ccc(F)cc4)n3)C2)cc1 (stereo not drawn) [GSK1379715] | 6 | 0 | 0 | 0 | 0 | 0 | 0 | 0 | 0 | 12 | 0 | 4 | 0 | 0 | 98.6 | 5 | 0 | 22 | 0 | 0 |
| Cc1cccc(-c2nc(-c3ccc(S(C)(=O)=O)cc3)sc2-c2ccnc(NCCc3ccccc3)c2)c1 | 0 | 0 | 16 | 31 | 0 | 0 | 7 | 9 | 0 | 13 | 0 | 18 | 6 | 0 | 44 | 0 | 0 | 0 | 0 | 0 |
| CCn1c(-c2cccnc2O)nc2cnccc21 [SB-736715] | 30 | 0 | 0 | 0 | 0 | 0 | 0 | 0 | 0 | 2 | 0 | 0 | 0 | 0 | 0 | 21 | 0 | 0 | 7 | 0 |
| Cc1ccccc1-n1cnc2c(N)ncnc21 [SKF-97510] | 0 | 5 | 0 | 0 | 24 | 14 | 4 | 4 | 0 | 1 | 8 | 0 | 0 | 1 | 0 | 0 | 0 | 0 | 0 | 0 |
| COc1cccc(NC(=O)NC2CCN(c3ccnc(Nc4ccc(F)cc4)n3)C2)c1 (stereo not drawn) [GSK1379721] | 27 | 12 | 0 | 10 | 0 | 0 | 6 | 22 | 0 | 18 | 14 | 7 | 0 | 14 | 0 | 59 | 0 | 18 | 0 | 0 |
| COc1ccc2nc(-c3cccc(C)n3)nc(Nc3ccncc3)c2c1 [GSK204919] | 0 | 2 | 0 | 5 | 0 | 0 | 0 | 3 | 0 | 0 | 0 | 23 | 0 | 0 | 0 | 0 | 0 | 0 | 0 | 0 |
| CCn1c(-c2ccccn2)nc2cnccc21 [SB-736398] | 34 | 0 | 0 | 0 | 0 | 0 | 0 | 0 | 0 | 0 | 0 | 2 | 27 | 0 | 100 | 0 | 0 | 0 | 0 | 3 |
| COc1cccc(-c2cc(-c3c[nH]nc3-c3ccccn3)ccn2)c1 [GW680338] | 22 | 14 | 0 | 0 | 0 | 0 | 16 | 15 | 0 | 0 | 9 | 18 | 0 | 9 | 0 | 10 | 0 | 6 | 58 | 0 |
| Cn1ccc2ncnc(Oc3cccc(C(=O)Nc4ccccc4)c3)c21 | 12 | 0 | 17 | 29 | 1 | 0 | 20 | 19 | 0 | 20 | 0 | 5 | 0 | 0 | 0 | 0 | 6 | 1 | 16 | 0 |
